KCNQ2 enhance: potentiators of rat KCNQ2 potassium channel; O88943; CHO-K1 KCNQ2, FluxOR thallium flux fluorescence; stronger effect = higher value; B-score at 10 µM; actives 0.54% (n = 310,000);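 active means fluorescence ratio B-score at least 3 SD of library B-scores, with initial fluorescence B-score within 3 of them, cut at about 5.3 in these data; same plate scores as AID 2156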;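 further: B-score of peak minus minimum over baseline fluorescence ratio after K+ and Tl+ stimulus; positive B-score means potentiation of KCNQ2 with more thallium influx and brighter signal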
Target sequence (O88943 whole entry, looked up): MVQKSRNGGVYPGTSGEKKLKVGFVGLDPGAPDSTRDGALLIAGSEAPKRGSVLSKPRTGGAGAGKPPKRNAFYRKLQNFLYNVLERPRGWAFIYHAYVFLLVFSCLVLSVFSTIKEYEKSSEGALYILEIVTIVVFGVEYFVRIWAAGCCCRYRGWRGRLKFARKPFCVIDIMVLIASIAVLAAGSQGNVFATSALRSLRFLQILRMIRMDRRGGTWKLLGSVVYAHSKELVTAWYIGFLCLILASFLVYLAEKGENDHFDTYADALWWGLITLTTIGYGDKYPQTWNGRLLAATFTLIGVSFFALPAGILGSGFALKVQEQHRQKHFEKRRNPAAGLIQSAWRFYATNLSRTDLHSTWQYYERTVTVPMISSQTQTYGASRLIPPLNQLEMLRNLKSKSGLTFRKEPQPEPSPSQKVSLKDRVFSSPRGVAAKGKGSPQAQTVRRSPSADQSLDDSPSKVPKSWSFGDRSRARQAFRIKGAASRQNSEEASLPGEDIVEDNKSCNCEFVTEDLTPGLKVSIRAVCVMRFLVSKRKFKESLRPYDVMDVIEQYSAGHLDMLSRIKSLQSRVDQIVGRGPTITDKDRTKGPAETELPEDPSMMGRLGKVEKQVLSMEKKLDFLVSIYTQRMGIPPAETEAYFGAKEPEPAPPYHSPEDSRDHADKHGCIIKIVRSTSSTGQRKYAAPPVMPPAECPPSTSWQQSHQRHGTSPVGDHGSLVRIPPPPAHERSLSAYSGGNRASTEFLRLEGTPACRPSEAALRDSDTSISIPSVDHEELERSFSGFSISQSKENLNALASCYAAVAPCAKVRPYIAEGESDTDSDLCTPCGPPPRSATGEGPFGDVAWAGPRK
KCNQ2 inh: blocks the rat KCNQ2 potassium channel. O88943. CHO-K1 KCNQ2, FluxOR thallium flux, 20 min; stronger effect = lower value. B-score at 10 µM. actives 1.1% (n = 310,000);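 active means fluorescence ratio B-score at most minus 3 library SDs, with starting brightness B-score within 2 library SDs, cut at about -5.5 in these data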
Active calls of the source: *. A selection: hits, their analogues and other compounds. The true share with any hit is near 1.6%.

Screening Cc1cc(C)n2nc(S(=O)(=O)NC(C)(C)C)nc2n1 returned KCNQ2 inh inactive.
For Cc1csc(NC(=O)CSc2nccn2C)n1 the results were KCNQ2 inh inactive.
Screening Cc1cc(=O)[nH]c(NCc2ccc(Cl)cc2)n1 returned KCNQ2 enhance 0.13 and KCNQ2 inh inactive.
`CC1=NN(C(=O)CSCc2ccccc2)C(O)(c2ccc(Cl)cc2)C1` (centres undefined) gave KCNQ2 inh inactive.
For N/C(=N\OC(=O)CC1CCCCC1)c1ccc([N+](=O)[O-])cc1 the results were KCNQ2 inh inactive.
`O=C(Cn1ccc(C(F)(F)F)n1)N=Nc1c(O)[nH]c2ccccc12` gave KCNQ2 inh inactive.
For O=C(c1cccs1)N1CCC(c2nc3c(nnn3Cc3ccccc3Cl)c(=O)[nH]2)CC1 the results were KCNQ2 enhance 0.13 and KCNQ2 inh inactive.
`CCOC(=O)C1CCCN(C(=O)c2cc(Nc3ccc(OC)cc3OC)nc3ccccc23)C1` (centres undefined) gave KCNQ2 enhance -7.6 and KCNQ2 inh -7.6*.
Screening Cn1ccnc1SCC(=O)Nc1ccc(Br)cc1C(F)(F)F returned KCNQ2 enhance 0.94 and KCNQ2 inh inactive.
CC(C)CC(=O)Nc1ccc2c3c(cccc13)CC2 was read as KCNQ2 enhance 26* and KCNQ2 inh inactive.
C[C@@H](CSc1ccccc1)CN1CC[C@H](C(C)(C)C)CCC1=O was read as KCNQ2 enhance -7.2 and KCNQ2 inh -7.2*.
CC(C)(C)OC(=O)N1CCC(CC2CC(c3cccc(Br)c3)=NO2)(C(=O)NCC2CCCCC2)CC1 (centres undefined) was read as KCNQ2 enhance -8.1 and KCNQ2 inh -8.1*.
`Cc1ccc(NC(=O)C(Nc2ccccc2)c2ccccc2)cc1` (centres undefined) gave KCNQ2 inh inactive.
`Cc1ccc2c(c1)cc(CN(Cc1ccco1)C(=O)N1CCOCC1)c1nnnn12` gave KCNQ2 enhance -8.8 and KCNQ2 inh -8.8*.
For Cc1ccccc1CC1(CO)CCCN(C(=O)c2cc(Cl)ccc2F)C1 (centres undefined) the results were KCNQ2 enhance 0.43 and KCNQ2 inh inactive.
`Cc1cccc(Oc2c(C=O)c3ccccc3n2C)c1` gave KCNQ2 enhance -6.5 and KCNQ2 inh -6.5*.
For CCC(C)(C)NC(=O)C(c1ccc(C)cc1)N(CC1CCCO1)C(=O)CNC(=O)c1cccs1 (centres undefined) the results were KCNQ2 enhance -5.8 and KCNQ2 inh -5.8*.
`CC(C)(C)c1cc(CP(=O)(c2ccccc2)c2ccccc2)cc(C(C)(C)C)c1O` gave KCNQ2 enhance -5.7 and KCNQ2 inh -5.7*.
For O=C(Cc1ccccc1)Nn1c(-c2ccccc2F)nc2ccccc2c1=O the results were KCNQ2 enhance 9.4* and KCNQ2 inh inactive.
For O=C(OCc1cccc([N+](=O)[O-])c1)c1cnccn1 the results were KCNQ2 enhance 1.6 and KCNQ2 inh inactive.
For Cc1ccc(OC(=O)c2ccc(Cl)c([N+](=O)[O-])c2)cn1 the results were KCNQ2 enhance 0.09 and KCNQ2 inh inactive.
Screening O=C(c1cc(-c2ccccn2)nc2ccc(Cl)cc12)N1CCN(CCc2ccccc2)CC1 returned KCNQ2 enhance -5.7 and KCNQ2 inh -5.7*.
`CCc1nc2ccccc2c(C(=O)OCC(=O)C(C)(C)C)c1C` gave KCNQ2 enhance 0.32 and KCNQ2 inh inactive.
Screening Cc1cc(Cn2nc(-c3ccccc3)cc2C(=O)NCc2cccc(Br)c2)on1 returned KCNQ2 enhance 0.29 and KCNQ2 inh inactive.
Screening CCN(C(=O)c1cc2c(=O)[nH]c3ccc(C)cc3c2s1)c1ccccc1F returned KCNQ2 enhance 13* and KCNQ2 inh inactive.
Screening COc1ccc(/C(N)=N/OC(=O)Cc2cccs2)cc1OC returned KCNQ2 enhance 3.2 and KCNQ2 inh inactive.
Screening Cc1ccc2c(c1)-c1c(cnn1CC(=O)N1CCCN(Cc3ccccc3F)C1)CO2 returned KCNQ2 enhance -8.2 and KCNQ2 inh -8.2*.
`Cc1csc(-c2cnn(-c3ccccc3)c2NC(=O)c2ccc(C(F)(F)F)cc2)n1` gave KCNQ2 enhance -5.9 and KCNQ2 inh -5.9*.
Screening CC(C)(C)C(=O)NN=C1CCC(c2ccccc2)CC1 (centres undefined) returned KCNQ2 inh inactive.
For COc1ccc(-n2c(C)cc(/C=C3\C(=N)N4N=C(CC(=O)N5CCOCC5)SC4=NC3=O)c2C)cc1 the results were KCNQ2 enhance 0.01 and KCNQ2 inh inactive.
O=c1c(-c2nn[nH]n2)coc2ccc(Cl)cc12 was read as KCNQ2 enhance 0.21 and KCNQ2 inh inactive.
For CCN(CC(=O)Nc1ccccc1C(F)(F)F)C(=O)c1cccc(N2C(=O)CCC2=O)c1 the results were KCNQ2 enhance 0.89 and KCNQ2 inh inactive.
`O=C(CCCN1CCOCC1)c1ccc2c(c1)OCCO2` gave KCNQ2 enhance 0.39 and KCNQ2 inh inactive.
For COc1ccc(OC)c(CNn2c(-c3cccc(C)c3)nc3ccccc3c2=O)c1 the results were KCNQ2 enhance -5.7 and KCNQ2 inh -5.7*.
COc1ccc(/C=C/C(=O)N(CC(C)C)CC(C)C)cc1Br was read as KCNQ2 enhance -5.9 and KCNQ2 inh -5.9*.
`Cc1ccc(OCCCCN(C)Cc2ccccc2)c(Br)c1` gave KCNQ2 inh inactive.
`O=C(N=C1SC2CS(=O)(=O)CC2N1CCc1ccccc1)C1CC1` (centres undefined) gave KCNQ2 inh inactive.
Screening Cc1ccc(CNC(=O)CN2C(=O)CSc3ccc(S(=O)(=O)N4CCC(C)CC4)cc32)cc1 returned KCNQ2 inh inactive.
`Cc1ccc(-c2noc(CCCOc3ccc(Cl)cc3Cl)n2)cc1` gave KCNQ2 enhance -7.3 and KCNQ2 inh -7.3*.
`CCOc1cc(/C=C2/C(=O)ON=C2C)cc(Br)c1O` gave KCNQ2 enhance 0.24 and KCNQ2 inh inactive.
COc1ccc(-c2cc(C(=O)Nc3ccc(C(N)=O)cc3)c3ccccc3n2)cc1 was read as KCNQ2 inh inactive.
CC(Oc1ccc(Cl)cc1Cl)C(=O)NN=C1CCN(C)CC1 (centres undefined) was read as KCNQ2 enhance 0.08 and KCNQ2 inh inactive.
Screening C/C(CC(=O)Nc1ccc(Cl)cc1)=N\NC(=O)C(=O)N1CCCCC1 returned KCNQ2 inh inactive.
For Cc1cccc(/C=N/NC(=O)c2c(-c3ccccc3)noc2C)c1O the results were KCNQ2 inh inactive.
CNc1ncnc2sc(-c3ccccc3)cc12 was read as KCNQ2 enhance 0.27 and KCNQ2 inh inactive.
For O=C(Cn1cnc2sc3c(c2c1=O)CCCC3)NCC(=O)Nc1c(F)cc(F)cc1Br the results were KCNQ2 inh inactive.
Screening Cc1ccc(N=Cc2cc(Br)cc(Cl)c2O)cc1 returned KCNQ2 enhance 12* and KCNQ2 inh inactive.
`CN(CC(=O)Nc1ccccc1Cl)CC(=O)Nc1sc2c(c1C(N)=O)CCC2` gave KCNQ2 enhance 0.66 and KCNQ2 inh inactive.
COCCCN1CCN(C2Cc3ccccc3Sc3ccc(Cl)cc32)CC1 (centres undefined) was read as KCNQ2 inh inactive.

Source: PubChem
